This is an account of results in PubChem BioAssay (Tox21).

The nature of assay [1]: qHTS assay for small molecule agonists of the p53 signaling pathway (AID 651631; calls by dose curve; note: nearly all actives have a fitted effect of over 15% in size; note: potency is the fitted concentration of half-maximal effect). A digest of the protocol: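 HCT-116 cells carrying a stable p53 response element–beta-lactamase reporter were plated, rested 5 h at 37 °C, then exposed to compound in DMSO for 16 h at 37 °C; reporter activity was read as FRET substrate fluorescence after 2 h at room temperature.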
On the technique in general: In qHTS, concentration-response curves come from the screen itself.

Assay [2] can be described thus: qHTS assay for small molecules that induce genotoxicity in human embryonic kidney cells expressing luciferase-tagged ATAD5 (AID 651632). Note: nearly all actives have a fitted effect of over 15% in size. A digest of the protocol: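 Reporter cells (HEK293T) express luciferase-tagged ATAD5, a protein that accumulates after DNA damage. Treat 16 hr at 37C/5% CO2, add Amplite, wait 30 min at RT, and read luminescence.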
A short description of assay [3]: qHTS assay for small molecules that induce genotoxicity in human embryonic kidney cells expressing luciferase-tagged ATAD5 - cell viability (AID 651634; calls by dose curve; note: nearly all actives have a fitted effect of over 25% in size; note: potency is the fitted concentration of half-maximal effect). A digest of the protocol:
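Seeding of 2,000 HEK293T ATAD5-luciferase cells per well preceded pin-tool compound transfer. Plates sat 15.5 hr at 37C under 5% CO2, then fluorescence was read after 30 min with CellTiter-Fluor.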

Assay [4] can be described thus: qHTS assay for small molecule disruptors of the mitochondrial membrane potential - cell viability (AID 720634; calls by dose curve; note: nearly all actives have a fitted effect of over 20% in size; note: potency is the fitted concentration of half-maximal effect). A digest of the protocol:
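Measuring cytotoxicity alongside mitochondrial potential, the screen quantified ATP by luminescence in HepG2 cells after 1 hr compound incubation and a 30 min room-temperature CellTiter-Glo step.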

Assay [5] is described as follows: qHTS assay to test for compound auto fluorescence at 590 nm (red) in HepG2 cells (AID 720674). The essentials:
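HepG2 cells, 2,000 per well in MEM with 10% FBS, attached overnight at 37 C, then got 23 nL compound or DMSO. After 1 hr at 37 C, 5% CO2, red fluorescence was read at 540/590 nm against Rose Bengal sodium as reference.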

A short description of assay [6]: qHTS assay to test for compound auto fluorescence at 535 nm (green) in HepG2 cells (AID 720675).
Assay [7] in a line: qHTS assay to test for compound auto fluorescence at 460 nm (blue) in HEK293 cells (AID 720678). A digest of the protocol: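 Blue-channel (Ex/Em 405/460 nm) intensity measured in HEK293 cultures after overnight compound exposure at 37C; signal expressed relative to triamterene. Cells plated 2,000 per well in 10% dialyzed FBS medium and allowed 4-5 hr to attach.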
Assay [8] in a line: qHTS assay to test for compound auto fluorescence at 590 nm (red) in HEK293 cells (AID 720679). A digest of the protocol: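 Red-channel autofluorescence (Ex/Em 540/590 nm; Rose Bengal sodium reference) was measured after overnight 37C, 5% CO2 exposure of attached HEK293 cells, 2,000 per well in medium with 10% dialyzed FBS.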
A short description of assay [9]: qHTS assay for small molecule disruptors of the mitochondrial membrane potential (AID 720635). Note: potency is the fitted concentration of half-maximal effect. A digest of the protocol:
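HepG2 cells exposed to compound 1 hr at 37C, then Mito-MPS dye 30 min. Ratio read of aggregate (540/590 nm) versus monomer (490/535 nm) fluorescence.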

A short description of assay [10]: qHTS assay for small molecule agonists of the p53 signaling pathway - cell viability (AID 651633; calls by dose curve; note: nearly all actives have a fitted effect of over 30% in size; note: potency is the fitted concentration of half-maximal effect). A digest of the protocol:
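p53RE-bla cells were treated with compound for 16 hours at 37 C. Cytotoxicity was then measured as CellTiter-Glo luminescence after 30 min at room temperature.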

The structures appear in SMILES notation. Where “and” joins values, the source holds several entries; their conditions need not be identical. Equal entries are not always repeated. Results filed as inconclusive are left out. Some structures have more than one record in an assay (separate samples or runs), and their calls can disagree. Calls of active or inactive are those of the source. Unless noted, calls come from the whole dose curve; as a rule, active = well fitted curve in the direction sought with a large enough effect in the repeat runs; inconclusive = weak or mixed curves; inactive = no such curve, though single readings can be large; an effect the other way counts as inactive or inconclusive.
% is set by controls: 0 for no effect and ±100 for the full control effect.

In the case of `Clc1nnc(Cl)c2ccccc12`, the Potency entry in assay [1], in assay [2], in assay [3], in assay [4], in [5] and in assay [6] was “inactive” throughout. Besides, the Potency result in assay [7] and in assay [8] was “inactive” each time.
As for `CCCCC/C=C\C/C=C\CCCCCCCC(=O)O`, in assay [1], the Potency result is “inactive and 68.6 µM (active)”. The Potency result in [2], in assay [3], in assay [4], in assay [9], in assay [5] and in [6] was “inactive” throughout. For the same molecule, the Potency entry in assay [7] and in assay [8] was “inactive” in each case.
For the molecule `CC(C)CCCCCOC(=O)CCS`, the Potency entry in assay [1], in assay [2], in assay [3], in [4], in assay [5] and in assay [6] was “inactive” in each case. Further, the Potency result in assay [7] and in assay [8] was “inactive” each time.
As for `Sc1nc2ccccc2s1`, the Potency entry in assay [1], in [10], in assay [3], in [4], in assay [5] and in [6] was “inactive” throughout. Moreover, the Potency entry in assay [7] and in assay [8] was “inactive” in each case.
On to `NC(=S)NC(N)=S`, for which the Potency result in [1], in [2], in [3], in assay [4], in assay [5] and in assay [6] was “inactive” each time. Also, the Potency result in assay [7] and in assay [8] was “inactive” each time.
Take `NC(=O)c1cccc([N+](=O)[O-])c1`: the Potency result in assay [1], in assay [2], in assay [3], in assay [4], in [6] and in [7] was “inactive” each time. In addition, the Potency entry in assay [8] was “inactive”.
Consider `FC(F)(F)c1cccc(Cl)c1`, for which the Potency result in assay [1], in assay [10], in assay [3], in assay [4], in assay [5] and in [6] was “inactive” throughout. The Potency result in assay [7] and in assay [8] was “inactive” each time.
For the molecule `Cc1cccc2cccnc12`, the Potency result in [1], in assay [2], in assay [3], in [4], in [9] and in assay [5] was “inactive” in each case. Moreover, the Potency result in assay [6], in assay [7] and in assay [8] was “inactive” each time.
In the case of `OC[C@@H](O)[C@@H](O)CO`, the Potency result in [1], in assay [2], in assay [3], in assay [4], in assay [9] and in assay [5] was “inactive” in each case. Moreover, the Potency result in [6], in [7] and in assay [8] was “inactive” throughout.
In the case of `C=C(CC)C(=O)c1ccc(OCC(=O)O)c(Cl)c1Cl`, the Potency in assay [1] was 11.9 µM (active) and 9.62 µM (active). Further, the Potency entry in assay [2], in assay [3], in assay [4], in [5], in assay [6] and in assay [7] was “inactive” each time. Besides, the Potency entry in assay [8] is “inactive”.
Take `CN(C)Cc1ccccc1O`: the Potency result in assay [1], in [10], in assay [3], in assay [4], in assay [9] and in [5] was “inactive” throughout. Moreover, the Potency result in [6], in assay [7] and in assay [8] was “inactive” throughout.
Regarding `C1CCC(SSC2CCCCC2)CC1`, the Potency entry in assay [1], in assay [10], in assay [3], in [4], in [5] and in assay [6] was “inactive” in each case. In addition, the Potency result in [7] and in assay [8] was “inactive” in each case.
Regarding `CCCCCCCCCCCCCC[N+](C)(C)Cc1ccccc1`, the Potency result in assay [2], in assay [5], in [6], in assay [7] and in assay [8] was “inactive” in each case. The Potency in assay [10] is 23.7 µM (active) and 69.6 µM (active); in assay [3], 69.6 µM (active); in assay [4], 62.1 µM (active); in assay [9], 11.9 µM (active) and 27.7 µM (active).
As to `Cl[Si](Cl)(c1ccccc1)c1ccccc1`, the Potency entry in assay [2], in [10], in assay [3], in [4], in assay [5] and in assay [6] was “inactive” throughout. Further, the Potency result in assay [7] and in assay [8] was “inactive” each time. The Potency in assay [9] is 5.57 µM (active).
Turning to `C=CCCC(=O)/C=C/C1C(C)=CCCC1(C)C` (stereo not drawn), the Potency entry in assay [2], in [10], in [3], in assay [4], in assay [5] and in assay [6] was “inactive” each time. Also, the Potency result in [7] and in assay [8] was “inactive” in each case. Moreover, the Potency in assay [9] is 61.1 µM (active).
`CC[N+](CC)(CC)CCOc1ccc(/C=C/c2ccccc2)cc1`: the Potency entry in [2], in [10], in assay [3], in [4], in assay [9] and in assay [5] was “inactive” each time. Further, the Potency entry in assay [6], in [7] and in [8] was “inactive” in each case.
`O=C(O)c1cc(-c2ccc(F)cc2F)ccc1O`: the Potency entry in [2], in assay [10], in [3] and in assay [4] was “inactive” in each case. The Potency in assay [9] is 11.4 µM (active). For the same molecule, the fluorescence, relative to Rose Bengal in [5] is 0.164% [at 18.6 µM] (inactive). For the same molecule, the fluorescence, % of fluorescein control in assay [6] was -0.0913% [at 18.6 µM] (inactive). Moreover, the fluorescence, % of triamterene in [7] is -0.0352% [at 18.6 µM] (inactive). The fluorescence, % of fluorescent control in assay [8] is -0.141% [at 18.6 µM] (inactive).
Regarding `O=C1C(c2[nH]c3ccc(S(=O)(=O)O)cc3c2O)=Nc2ccc(S(=O)(=O)O)cc21`, the Potency result in [1], in [10], in [3], in assay [4], in [5] and in assay [6] was “inactive” each time. Also, the Potency entry in assay [7] and in assay [8] was “inactive” each time.
Consider `COC(C)=O`, for which the Potency entry in assay [2], in assay [10], in assay [3], in assay [4], in [9] and in assay [5] was “inactive” in each case. Also, the Potency result in assay [6], in assay [7] and in assay [8] was “inactive” in each case.
`CCCC(=O)OC(C)(C)Cc1ccccc1`: the Potency entry in assay [1], in assay [10], in [3], in assay [4], in assay [6] and in assay [7] was “inactive” in each case. Moreover, in assay [8], the Potency entry is “inactive”.
As for `CC1(C)[C@@H](O)CC[C@]2(C)[C@H]3C(=O)C=C4[C@@H]5C[C@@](C)(C(=O)O)CC[C@]5(C)CC[C@@]4(C)[C@]3(C)CC[C@@H]12`, the Potency result in assay [2], in [3], in assay [4], in assay [5], in [6] and in assay [7] was “inactive” throughout. For the same molecule, the Potency result in assay [8] was “inactive”. For the same molecule, the Potency in assay [10] was 23.7 µM (active) and inactive; in assay [9], 23.7 µM (active) and 67.8 µM (active).
On to `C=CC(=O)Nc1cc2c(Nc3ccc(F)c(Cl)c3)ncnc2cc1OCCCN1CCOCC1`, for which the Potency is 11.9 µM (active) in assay [1], 29.8 µM (active) in assay [10] and 10.6 µM (active) in [3]. Further, the Potency result in assay [4], in [5], in assay [6], in assay [7] and in assay [8] was “inactive” in each case.
Turning to `CC(C)=CCC1=C(O)c2ccccc2C(=O)C1=O`, the Potency in assay [1] is 1.53 µM (active); in assay [3], 54.2 µM (active); in assay [4], 54.2 µM (active); in assay [9], 24.2 µM (active). In addition, the Potency result in [5], in assay [6], in [7] and in [8] was “inactive” in each case.
